Where “and” joins values, the source holds several entries; their conditions need not be identical. Identical values can stand only once. About 2,000 (36%) of roughly 5,500 compounds were called active. Not shown: some 18% with an inconclusive outcome. No stated cut-off is given here; in the data, active means normalized growth mostly below about 0.91 (no sharp cut-off); inconclusive means no clear call, values can overlap the other calls; inactive means mostly above about 0.92. This is one part of the list.
Assay: chemical genetic growth profiling, strain panel (AID 1159580);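 further: tested at 20 µM; growth read once vehicle control cultures reached saturation at 30 °C; 1 = growth at the plate median or of vehicle wells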
Settings: S. cerevisiae deletion strains, growth OD

Measured: normalized growth

CN(N=O)C(=O)N[C@@H]1[C@@H](O)[C@H](O)[C@@H](CO)O[C@@H]1O
inactive: locus YAL021C, strain ccr4, stronger effect = lower value 1 | locus YAL026C, strain drs2, stronger effect = lower value 0.991 | locus YAL030W, strain snc1, stronger effect = lower value 0.988 | locus YBL061C, strain skt5, stronger effect = lower value 1.01 | locus YBR009C, strain hhf1, stronger effect = lower value 0.979 | locus YBR021W, strain FUR4, stronger effect = lower value 1 | locus YBR023C, strain chs3, stronger effect = lower value 0.999 | locus YBR171W, strain sec66, stronger effect = lower value 1.01 | locus YBR229C, strain ROT2, stronger effect = lower value 1 | locus YBR231C, strain swc5, stronger effect = lower value 0.997 | locus YBR279W, strain paf1, stronger effect = lower value 1.02 | locus YCL011C, strain gbp2, stronger effect = lower value 1 | locus YCL016C, strain dcc1, stronger effect = lower value 1.03 | locus YCL029C, strain bik1, stronger effect = lower value 0.99 | locus YCL061C, strain MRC1, stronger effect = lower value 1.02 | locus YCL069W, strain vba3, stronger effect = lower value 0.974 | locus YCR088W, strain abp1, stronger effect = lower value 0.973 | locus YDL005C, strain med2, stronger effect = lower value 0.98 | locus YDL035C, strain GPR1, stronger effect = lower value 1.03 | locus YDL040C, strain nat1, stronger effect = lower value 0.999 | locus YDL074C, strain BRE1, stronger effect = lower value 1.02 | locus YDL101C, strain DUN1, stronger effect = lower value 1.01 | locus YDL134C, strain PPH21, stronger effect = lower value 1.02 | locus YDL185W, strain tfp1, stronger effect = lower value 1.02 | locus YDL192W, strain arf1, stronger effect = lower value 1.01 | locus YDR001C, strain nth1, stronger effect = lower value 0.978 | locus YDR069C, strain doa4, stronger effect = lower value 0.986 | locus YDR101C, strain arx1, stronger effect = lower value 0.979 | locus YDR137W, strain rgp1, stronger effect = lower value 0.938 | locus YDR150W, strain NUM1, stronger effect = lower value 1.01 | locus YDR159W, strain sac3, stronger effect = lower value 0.945 | locus YDR162C, strain NBP2, stronger effect = lower value 1.04 | locus YDR195W, strain ref2 0.988 | locus YDR297W, strain sur2, stronger effect = lower value 0.998 | locus YDR318W, strain mcm21, stronger effect = lower value 1.01 | locus YDR334W, strain swr1, stronger effect = lower value 0.95 | locus YDR335W, strain msn5, stronger effect = lower value 0.981 | locus YDR388W, stronger effect = lower value 1.01 | locus YDR392W, strain spt3, stronger effect = lower value 0.956 | locus YDR502C, strain sam2, stronger effect = lower value 0.998 | locus YEL003W, strain gim4, stronger effect = lower value 0.995 | locus YEL037C, strain rad23, stronger effect = lower value 0.986 | locus YEL061C, strain CIN8 (second series), stronger effect = lower value 0.971 | locus YEL061C, strain CIN8, stronger effect = lower value 1.01 | locus YER015W, strain faa2, stronger effect = lower value 1 | locus YER016W, strain bim1, stronger effect = lower value 0.983 | locus YER110C, stronger effect = lower value 1.01 | locus YER111C, strain swi4, stronger effect = lower value 0.998 | locus YER155C, strain BEM2 (second series), stronger effect = lower value 0.983 | locus YER155C, strain BEM2, stronger effect = lower value 1 | locus YER167W, strain BCK2, stronger effect = lower value 1.02 | locus YFR010W, strain ubp6, stronger effect = lower value 0.954 | locus YGL078C, strain dbp3, stronger effect = lower value 1 | locus YGL086W, strain mad1, stronger effect = lower value 0.989 | locus YGL167C, strain pmr1, stronger effect = lower value 0.993 | locus YGL173C, strain kem1, stronger effect = lower value 1.01 | locus YGL227W, strain vid30, stronger effect = lower value 1.01 | locus YGL240W, strain doc1, stronger effect = lower value 0.985 | locus YGL248W, strain PDE1, stronger effect = lower value 0.996 | locus YGL253W, strain hxk2, stronger effect = lower value 0.982 | locus YGR078C, strain PAC10, stronger effect = lower value 0.999 | locus YGR135W, strain pre9, stronger effect = lower value 1.04 | locus YGR229C, strain SMI1, stronger effect = lower value 1.01 | locus YGR252W, strain gcn5, stronger effect = lower value 1.02 | locus YHR013C, strain ard1, stronger effect = lower value 0.999 | locus YHR027C, strain rpn1, stronger effect = lower value 0.99 | locus YHR030C, strain SLT2, stronger effect = lower value 1 and 1.02 | locus YHR079C, strain IRE1 (second series), stronger effect = lower value 1 | locus YHR079C, strain IRE1, stronger effect = lower value 1.07 | locus YHR094C, strain hxt1, stronger effect = lower value 1 | locus YHR129C, strain ARP1, stronger effect = lower value 0.998 | locus YHR142W, strain chs7, stronger effect = lower value 0.962 | locus YHR200W, strain rpn10, stronger effect = lower value 1.01 | locus YIL066C, strain RNR3, stronger effect = lower value 1.01 | locus YIL073C, strain SPO22, stronger effect = lower value 1.14 | locus YIL125W, strain kgd1, stronger effect = lower value 1 | locus YIR030C, strain dcg1, stronger effect = lower value 1 | locus YJL092W, strain hpr5, stronger effect = lower value 0.979 | locus YJL095W, strain BCK1 (second series), stronger effect = lower value 1 | locus YJL095W, strain BCK1, stronger effect = lower value 1.02 and 1 | locus YJL115W, strain asf1, stronger effect = lower value 0.981 | locus YJL129C, strain trk1, stronger effect = lower value 0.984 | locus YJL134W, strain LCB3, stronger effect = lower value 1 | locus YJL154C, strain vps35, stronger effect = lower value 0.998 | locus YJL164C, strain tpk1, stronger effect = lower value 0.993 | locus YJL166W, strain qcr8, stronger effect = lower value 1 | locus YJL168C, strain set2, stronger effect = lower value 1.01

— PubChem BioAssay AID1159580 (chemical genetic matrix, 2015)
